Compounds without any hit were thinned out: in the full panel of roughly 83,000, 20% have a hit.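 96-well plates, one dose, 48 hours. Percent growth reported; active if below 10.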 Unmarked numbers belong to inactive results. Calls of active or inactive are those of the source.
system: MDA-MB-468 breast; experiment: NCI-60 one-dose screen, 48 h (100 = growth as untreated, 0 = no growth, -100 = all killed); conditions: 10 µM unless noted

Structure (SMILES)	growth
CCOC(=O)C(CC(c1ccccc1)N1CCCCC1)[N+](=O)[O-] (centres undefined)	49.7%
COc1ccc2c(Cl)cc(NC(=O)Nc3c(C)cccc3C)nc2c1	79.2%
Brc1ccc(Nc2csc(-c3ccccn3)n2)cc1	97.5%
CCCCCCCC[C@@H]1N[C@@H](C(=O)OC)Cc2c1[nH]c1ccccc21	94.3%
NC(=S)N/N=C/c1ccc(Cl)s1	98.8%
O=C1NC(=O)c2c1c1c3ccccc3[nH]c1c1oc3cc(Br)ccc3c21	62.6%
O=c1oc2ccc3ccccc3c2cc1-c1ccnc2[nH]c(=S)[nH]c(=O)c12	97.1%
CC(=O)c1c(OCC#N)ccc2c(C)cc(=O)oc12	93.2%
O=C1Nc2cc(-c3ccc(O)cc3)ccc2/C1=C/c1ccc[nH]1	-29.2% (active)
CCCCCCN(CCCCCC)CCC(O)c1ccc2ccccc2c1 (centres undefined)	18.6%
COc1ccc(NC(=O)[C@H](C)NC(=O)OC(C)(C)C)cc1C(=O)Nc1cccc(-c2cc(=O)c3c(OC)c(OC)c(OC)cc3o2)c1	4.39% (active)
COc1cc(-c2nn(-c3ccc(NC(=O)Nc4ccc(Cl)c(C(F)(F)F)c4)cc3)cc2-c2ccncc2)ccc1Cl	-13.2% (active)
CC(=O)c1cc2c(c(O)c1C)C(=O)C(=O)c1c(O)cccc1-2	-58% (active)
O=c1[nH]c2ccccc2n1C1CCN(CCOc2ccccc2)CC1	78.9%
CN(C)CCOC(=O)C(C)(C)C	98.9%
CCCCN1C(=O)c2cccc3c(-c4ccc5c(c4)ncn5C4CCCCC4)ccc(c23)C1=O	101%
O=C1CCC(N2C(=O)c3cccc(NCCCCCCOc4ccc(Nc5nccc(Nc6ccccc6)n5)cc4)c3C2=O)C(=O)N1 (centres undefined)	49.3%
COc1cc(Cn2c(-c3ccccc3)cc3c2-c2oncc2CC3)cc(OC)c1	-21.4% (active)
Cc1ccc(-c2csc(N/N=C/c3nc4ccccc4n3C3CC3)n2)cc1	98.5%
COc1ccc(C(=O)N2C=Cc3ccccc3C2C#N)cc1 (centres undefined)	82.9%

Structure (SMILES)	growth
COc1ccc(C(=O)N2NC(=O)/C(=C/c3ccc(F)cc3)N=C2c2ccccc2)cc1	90.6%
O=C(N/N=C/c1cccs1)c1[nH]c2ccc(Br)cc2c1-c1ccccc1	-8.42% (active)
COc1cc(CSc2nc3ccc(C)cc3c(=O)n2-c2ccccc2)cc(OC)c1OC	-8.37% (active)
C/C(=N/NC(N)=S)C(=O)O	39.2%
O=C(CC1Sc2ccccc2NC1=O)NNc1cccc(Cl)c1Cl (centres undefined)	95.2%
COc1ccc2cc(-c3ccnc4c(N=Nc5ccc(Cl)cc5)c(N)nn34)ccc2c1	98.8%
COc1ccc(C(C)=O)cc1N1C(=O)C2C(C1=O)C1(c3ccccc3)C(=O)C2(c2ccccc2)C(c2ccc(C)cc2)=C1c1ccc(C)cc1 (centres undefined)	13.9%
CCC(CC)n1c(C)cc(=O)n1C(CC)CC	91.2%
O=S(=O)(O)c1ccc(Cl)cc1	105%
NC(=O)c1c(NC(=O)c2ccc(C(F)(F)F)cc2)sc2c1CCC(=O)C2	-30.7% (active)
O=C1/C(=C/c2ccccc2[N+](=O)[O-])Oc2ccc(O)c(O)c21	37.5%
O=C1c2ccccc2C(=O)c2c1ccc(C(Br)Br)c2Cl	-12.6% (active)
O=C(CCCCCCN1CC(=O)N2[C@H](c3ccc(Br)cc3)c3[nH]c4ccccc4c3C[C@@H]2C1=O)NO	33.9%
O=S(=O)(c1ccccc1)n1cc2c(c1-c1ccccc1)CCc1sc(Nc3ccccc3)nc1-2	73.3%
CCN1CCN(c2cc(C)nc(N(CCNc3ccnc4cc(Cl)ccc34)Cc3ccc4c(c3)OCO4)n2)CC1	-67.6% (active)
Fc1ccccc1Nc1n[nH]c(=S)s1	106%
O=[N+]([O-])c1ccc(-c2cn3nc(-c4c[nH]c5ccccc45)sc3n2)cc1	96%
CCc1ccccc1C(=O)N(CC)CC	116%
CC(CN1CCCCC1)NC(=O)c1scnc1-c1ccccc1 (centres undefined)	111%

— PubChem BioAssay (NCI)
